ATXN2 expr inh – inhibitors of ATXN2 expression. AID 1745845. HEK-293 ATXN2-luciferase reporter, luminescence, 24 h. Potency, µM (highest dose often 57 µM), usual class: inhibitors. 0.72% of 360,000 active; further: nearly all actives have a fitted effect of over 55% in size
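qHTS (up to 57 uM final) was run with 24 h compound exposure of reporter cells at 37 °C. Each well was multiplexed: SteadyGlo luminescence measured ATXN2-luciferase expression after a fluorogenic Gly-Phe-AFC viability readout (25 uM final).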
S2 tox – cell viability loss in ATXN counter-screen. 0.49% of 400,000 active. S2 cells (HEK-293 line with an ATXN2-luciferase reporter) viability, CellTiter-Fluor protease fluorescence, 24 h. AID 651635. Potency, µM (titrated, usually from 56.7 µM), actives largely listed as cytotoxic; further: nearly all actives have a fitted effect of over 40% in size
VP16 counter – counter-screen for ROR gamma inhibitors: Gal4-VP16 reporter; Drosophila S2 Gal4-VP16 UAS-luciferase, luminescence, 20 h; AID 2546; 3.5% of 310,000 active; Potency, µM (doses to about 53.6 µM), usual class: inhibitors;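 further: Gal4-VP16 expression switched on by copper sulfate through the metallothionein promoter; nearly all actives have a fitted effect of over 50% in size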
HepG2 viability – HepG2 cytotoxicity, counter-screen for TGF-b inhibitors; HepG2 CAGA-GFP viability, ATP luminescence, 18 h; Potency, µM (doses to about 46.1 µM), actives largely listed as cytotoxic; 0.76% of 410,000 active; AID 588856
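HepG2 CAGA-GFP cells (1000/well, DMEM with 1% FBS) received compound, then TGF-beta at 500 pg/mL final, and were incubated 18 hours at 37 degrees C. Viability was read by CellTiter-Glo luminescence. Media-only wells were set as complete cell-killing and DMSO as no toxicity.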
TGFb SMAD3 inh – inhibitors of TGF-b signaling; HepG2 CAGA-GFP TGF-b/SMAD3 reporter, GFP fluorescence, 18 h; TGF-beta stimulated, 500 pg/mL final; Potency, µM (highest dose often 46.1 µM), usual class: inhibitors; 1.2% of 410,000 active; further: nearly all actives have a fitted effect of over 65% in size
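TGF-beta reporter screen: HEPG2 CAGA-GFP, 1% FBS, 500 pg/mL TGF-beta final, 18 h; per-cell GFP summed per well; curves fitted and categorized by class.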
RORg inh – inhibitors of mouse ROR gamma transcriptional activity. Drosophila S2 Gal4-RORgamma UAS-luciferase reporter, 20 h. Potency, µM (doses to about 53.6 µM), usual class: inhibitors. 5.4% of 310,000 active. P51450; further: nearly all actives have a fitted effect of over 60% in size
Target sequence (P51450 whole entry, looked up, the tested form may be a part): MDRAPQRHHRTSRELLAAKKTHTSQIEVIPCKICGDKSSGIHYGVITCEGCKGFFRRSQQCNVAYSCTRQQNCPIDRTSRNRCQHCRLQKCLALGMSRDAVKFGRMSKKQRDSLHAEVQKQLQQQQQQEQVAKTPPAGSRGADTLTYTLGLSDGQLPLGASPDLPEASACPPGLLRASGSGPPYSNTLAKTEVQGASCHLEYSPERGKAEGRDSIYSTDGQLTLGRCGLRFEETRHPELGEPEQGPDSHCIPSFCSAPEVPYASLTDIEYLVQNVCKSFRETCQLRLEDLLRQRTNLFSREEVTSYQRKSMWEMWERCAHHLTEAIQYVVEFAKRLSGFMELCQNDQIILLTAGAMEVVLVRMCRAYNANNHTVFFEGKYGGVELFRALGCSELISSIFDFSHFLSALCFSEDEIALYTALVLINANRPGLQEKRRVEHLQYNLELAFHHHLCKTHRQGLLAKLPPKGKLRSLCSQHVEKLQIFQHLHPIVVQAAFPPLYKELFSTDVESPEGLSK
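Luminescence from a UAS-regulated Photinus luciferase reporter in stably transfected Drosophila Schneider cells is measured; decreased signal marks ROR gamma inhibition. Fusion expression is induced by 700 uM copper sulfate for 20 hr.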
Hits are given with their value; 0 = inactive; ? = inconclusive; - = not tested or not shown; ! = not active in a repeat; [ ] = remark or other dose. The list is not random: actives were taken first. Their share in the collection is about 6.3%. The call rests on the fitted dose curve; in most records, active means well fitted curve in the direction sought with a large enough effect; inconclusive means small, poorly fitted or top-dose-only effect, or another doubt; inactive means no such curve, though single readings can be large; an effect the other way counts as inactive or inconclusive.

SMILES	ATXN2 expr inh	S2 tox	VP16 counter	HepG2 viability	TGFb SMAD3 inh	RORg inh
C[C@@H]1CN([C@@H](C)CO)C(=O)c2cc(Br)cnc2O[C@H]1CN(C)Cc1cccnc1	0	0	-	0	0	-
Cc1ccc(Cl)cc1N1CCN(S(=O)(=O)c2ccc3c(c2)CCN3C(=O)C2CCC2)CC1	0	0	-	0	0	-
N/C(=N\c1nc2ccccc2o1)NC(=O)c1cccc(Br)c1	0	0	0	0	0	0
CC(SCc1ccccc1)C(=O)NN=C1CCN(C)CC1 (centres undefined)	0	0	0[0.365 µM]	0	0	7.1µM
CCCC(=O)O[C@]1(C(=O)CCl)[C@@H](C)C[C@H]2[C@@H]3CCC4=CC(=O)C=C[C@]4(C)[C@@]3(F)C(=O)C[C@@]21C	0	0	0	0	0	10µM
CCN(CC)CC(=O)Nc1sc(C)c(C)c1C(=O)c1ccc(C)cc1	0	-	0	0	?	11µM
FC(F)(F)c1ccc(/C=N/NC(=S)NC2CCCCC2)cc1	0	0	4.5µM	0	0	0.63µM
O=c1c2ccccc2[nH]c(=S)n1CCCN1CCN(C2CCCCC2)CC1	0	?	-	0	0	0[0.365 µM]
CCOC(=O)C1CCN(C(=S)Nc2ccc(Cl)cc2C)CC1	0	0	?	0	0	14.1µM
COC(=O)c1ccc2nccnc2c1	0	0	0	0	0	0
CC(C)(C)n1ncc2c(=O)n(Cc3cc(F)ccc3Cl)cnc21	-	-	-	0	0	-
O=S(=O)(NCCc1csc(-c2cccc(F)c2)n1)c1cc(F)ccc1F	0	0	-	0	?	-
O=C(c1cccnc1)N(Cc1ccccc1)C(c1ccccc1)c1nc2ccccc2[nH]1 (centres undefined)	0	?	-	0	0	-
CC1=C(C)CS(=O)N(S(=O)(=O)c2ccccc2)C1 (centres undefined)	0	0	11µM	0	?	8.9µM
CCCc1cc(C(=O)Cc2ccc(C(=O)OCC)o2)c(O)cc1O	0	0	?	0	0	0
CCc1cc(-c2[nH]ncc2-c2ccc([N+](=O)[O-])cc2)c(O)cc1OC	0	0	20µM	0	13µM	13µM
COc1ccc(/C(C)=N/Nc2cccc(C(=O)O)c2)cc1OC	0	0	0	0	0	0
CCCCNC(=O)C1CCN(c2nc3ccc(C)cc3[nH]2)CC1	-	-	-	0	0	-
COc1ccc(-c2n[nH]c(=S)n2Cc2ccccc2)cc1	0	0	7.08µM	0	0	7.94µM
CCOC(=O)C1=C(C)NC(C)=C(C(=O)OCC)C1c1ccccc1C=CC(=O)OC(C)(C)C	-	-	?	-	-	0[10 µM]
O=C(NCc1nnc2n1CCN(Cc1ccc(C(F)(F)F)cc1)CC2)c1ccccn1	-	0	-	-	-	-
O=c1c2oc3ccccc3c2[nH]c(=S)n1-c1ccc(F)cc1	0	0	?	0	0	3.98µM
COc1ccccc1NC(=O)COc1ccc(-c2nn(C)c(=O)c3ccccc23)cc1	?	0	0	0	7.94µM!	0
N#C/C(=C/c1ccccc1[N+](=O)[O-])c1nnc2n1CCCCC2	0	0	0	0	0	0
O=C(N/N=C/c1ccc(O)c(O)c1)NC12CC3CC(CC(C3)C1)C2	0	0	0	0	0	0
SMILES	ATXN2 expr inh	S2 tox	VP16 counter	HepG2 viability	TGFb SMAD3 inh	RORg inh
COc1ccc(/C=C/c2ccccn2)cc1	-	-	-	0	?	-
CCN1CCN(C(=O)Cn2c(-c3cccs3)cc3cc(Cl)ccc32)CC1	0	?	-	0	0	-
CN(C)c1ccc(CNc2ncnc3sccc23)cc1	0	0	7.08µM	0	0	?
CC(=O)Nc1ccc(S(=O)(=O)Oc2ccc(N3C(=O)C4CCCCC4C3=O)cc2)cc1 (centres undefined)	0	0	12.6µM	0	0	?
CC(=O)N1CCc2cc(S(=O)(=O)NC(Cc3ccccc3)C(=O)Nc3ccc(Cl)cc3)ccc21 (centres undefined)	0	0	-	0	0	-
NC(=O)N/N=C/c1c(O)ccc2oc3c(c12)CCCC3	?	0	0	0	10µM	0
Cc1cccc(-n2c(-c3csc(C(C)C)c3)n[nH]c2=S)c1	0	0	?	0	0	1.6µM
C=CCc1ccccc1OCC(O)CN1CCN(CCN2C(=O)c3cccc4cccc(c34)C2=O)CC1 (centres undefined)	28µM	?	11µM	0	14µM	0
CC(C)NC(=O)C1(C)CCCN1C(=O)c1ccccc1Br (centres undefined)	0	0	-	0	0	-
CC1CC(C)CN(C(=O)CCCn2c(=S)[nH]c3ccccc3c2=O)C1 (centres undefined)	0	0	13µM	0	0	7.9µM
C=CCC[C@H](Cc1ccc(F)cc1)C(=O)OC[C@@H](Cc1c[nH]c2ccccc12)NC(=O)[C@@H](CC=C)CC(=O)N[C@@H](CO)Cc1ccccc1	?	13µM	-	0	10µM	-
Cc1cc(C)c2c(N)c(C(=O)Nc3ncc(C)s3)sc2n1	2.5µM	0	2.8µM	0	0	2µM
Cc1onc(-c2c(F)cccc2Cl)c1C(=O)Nc1nnc(-c2ccccc2)s1	0	0	?	0	0	14.1µM
CCCCCC1(C)NC(=S)N(c2ccccc2)N1 (centres undefined)	0	0	?	0	0	?
COc1ccc(-c2oc3c(OC)c(OC)c(OC)c(O)c3c(=O)c2OC)cc1OC	?	0	?	0	0	11µM
CC(C)C[C@H](NC(=O)c1[nH]cnc1C(=O)Nc1ccccc1)C(=O)OC(C)(C)C	?	?	8.9µM	0	16µM	5µM
Cc1sc(NC(=S)NC(=O)c2ccc(C(C)(C)C)cc2)c(C#N)c1C	0	0	11µM	0	0	0.56µM
COc1cccc(/C=N/NC(=O)CNC(=O)CCc2ccccc2)c1O	-	?	0	0	?	?
COc1ccc2oc(C(=O)Nc3nc4ccccc4[nH]3)c(C)c2c1	-	?	2.8µM	0	?	?
CC1CCCN(Cc2c(O)ccc3c(=O)c(-c4nc5ccccc5s4)c(N)oc23)C1 (centres undefined)	0	0	?	0	?	25µM
CN1CCC(=NNC(=O)CSCc2ccccc2)CC1	0	0	0	0	0	0
CCCCN(CC)S(=O)(=O)c1ccc(C(=O)Nc2nnc(CSC)o2)cc1	0	0	1µM	0	0	0.71µM
C=C[C@H](CC(C)C)N(Cc1ccccc1)S(=O)(=O)N(Cc1ccccc1)[C@@H](C=C)CC(C)C	0	0	-	0	0	-
CCN(C(=O)Cn1ncc2c1-c1cc(C)ccc1OC2)c1cc(Cl)ccc1OC	?	?	-	0	?	-
